# Assay results taken from paper PMC9911399, “Two distinct binding modes provide the RNA-binding protein RbFox with extraordinary sequence specificity”.
# Where a chain is given by its changes, count along the chain named. In all, about 16,000 sequences were measured (“ka relative to ugcaugu”: median about 0.0091, highest 2% from about 0.032 on). The sample holds the highest values, similar sequences and a random draw of the others, so the mix is not that of the screen.
# T1: RBFOX1 RRM (Homo sapiens, UniProt Q9NWB1 109-208)
# T1 sequence: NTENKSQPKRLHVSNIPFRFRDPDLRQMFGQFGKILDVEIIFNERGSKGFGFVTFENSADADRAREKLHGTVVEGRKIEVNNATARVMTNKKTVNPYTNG
# B1: UAAUAUG (DNA:RNA)
# RNA: GGGAGACCGGAAUUCAGAUUGUCCUAAUAUGUUAAAUCCCGUCGUAGCCACCA
# DNA 1: CAATCTGAATTCCGGTCTCCC
# DNA 2: TGGTGGCTACGACGGGATT
# B2: AGGACGU (DNA:RNA)
# RNA: GGGAGACCGGAAUUCAGAUUGUCCAGGACGUUUAAAUCCCGUCGUAGCCACCA
# DNA 1: CAATCTGAATTCCGGTCTCCC
# DNA 2: TGGTGGCTACGACGGGATT
# B3: GAUCGUC (DNA:RNA)
# RNA: B1 RNA with U25G, A27U, U28C, A29G, G31C
# DNA 1: CAATCTGAATTCCGGTCTCCC
# DNA 2: TGGTGGCTACGACGGGATT
# B4: AUUACAA (DNA:RNA)
# RNA: B2 RNA with G26U, G27U, G30A, U31A
# DNA 1: CAATCTGAATTCCGGTCTCCC
# DNA 2: TGGTGGCTACGACGGGATT
# B5: CCUAUUU (DNA:RNA)
# RNA: B2 RNA with A25C, G26C, G27U, C29U, G30U
# DNA 1: CAATCTGAATTCCGGTCTCCC
# DNA 2: TGGTGGCTACGACGGGATT
# B6: CUUAUAA (DNA:RNA)
# RNA: B2 RNA with A25C, G26U, G27U, C29U, G30A, U31A
# DNA 1: CAATCTGAATTCCGGTCTCCC
# DNA 2: TGGTGGCTACGACGGGATT
# B7: CGGGUAA (DNA:RNA)
# RNA: B2 RNA with A25C, A28G, C29U, G30A, U31A
# DNA 1: CAATCTGAATTCCGGTCTCCC
# DNA 2: TGGTGGCTACGACGGGATT
# B8: CAGCGAG (DNA:RNA)
# RNA: B1 RNA with U25C, A27G, U28C, A29G, U30A
# DNA 1: CAATCTGAATTCCGGTCTCCC
# DNA 2: TGGTGGCTACGACGGGATT
# B9: GGGGGUU (DNA:RNA)
# RNA: B2 RNA with A25G, A28G, C29G, G30U
# DNA 1: CAATCTGAATTCCGGTCTCCC
# DNA 2: TGGTGGCTACGACGGGATT
# B10: GGUUUUU (DNA:RNA)
# RNA: B2 RNA with A25G, G27U, A28U, C29U, G30U
# DNA 1: CAATCTGAATTCCGGTCTCCC
# DNA 2: TGGTGGCTACGACGGGATT
# B11: CGGGGUU (DNA:RNA)
# RNA: B2 RNA with A25C, A28G, C29G, G30U
# DNA 1: CAATCTGAATTCCGGTCTCCC
# DNA 2: TGGTGGCTACGACGGGATT
# B12: CGGGGGU (DNA:RNA)
# RNA: B2 RNA with A25C, A28G, C29G
# DNA 1: CAATCTGAATTCCGGTCTCCC
# DNA 2: TGGTGGCTACGACGGGATT
# B13: GCGGGUU (DNA:RNA)
# RNA: B2 RNA with A25G, G26C, A28G, C29G, G30U
# DNA 1: CAATCTGAATTCCGGTCTCCC
# DNA 2: TGGTGGCTACGACGGGATT
# B14: GCGGGGU (DNA:RNA)
# RNA: B2 RNA with A25G, G26C, A28G, C29G
# DNA 1: CAATCTGAATTCCGGTCTCCC
# DNA 2: TGGTGGCTACGACGGGATT
# B15: GGGGUUU (DNA:RNA)
# RNA: B2 RNA with A25G, A28G, C29U, G30U
# DNA 1: CAATCTGAATTCCGGTCTCCC
# DNA 2: TGGTGGCTACGACGGGATT
# B16: CCGGGGU (DNA:RNA)
# RNA: B2 RNA with A25C, G26C, A28G, C29G
# DNA 1: CAATCTGAATTCCGGTCTCCC
# DNA 2: TGGTGGCTACGACGGGATT
# B17: GGGGGGU (DNA:RNA)
# RNA: B2 RNA with A25G, A28G, C29G
# DNA 1: CAATCTGAATTCCGGTCTCCC
# DNA 2: TGGTGGCTACGACGGGATT
# B18: AUGGUGU (DNA:RNA)
# RNA: B2 RNA with G26U, A28G, C29U
# DNA 1: CAATCTGAATTCCGGTCTCCC
# DNA 2: TGGTGGCTACGACGGGATT
# B19: CAUGUGU (DNA:RNA)
# RNA: B2 RNA with A25C, G26A, G27U, A28G, C29U
# DNA 1: CAATCTGAATTCCGGTCTCCC
# DNA 2: TGGTGGCTACGACGGGATT
# B20: AGAAGGC (DNA:RNA)
# RNA: B2 RNA with G27A, C29G, U31C
# DNA 1: CAATCTGAATTCCGGTCTCCC
# DNA 2: TGGTGGCTACGACGGGATT
# B21: GAAUGAG (DNA:RNA)
# RNA: B1 RNA with U25G, A29G, U30A
# DNA 1: CAATCTGAATTCCGGTCTCCC
# DNA 2: TGGTGGCTACGACGGGATT
# B22: GCGUCGU (DNA:RNA)
# RNA: B2 RNA with A25G, G26C, A28U
# DNA 1: CAATCTGAATTCCGGTCTCCC
# DNA 2: TGGTGGCTACGACGGGATT
# B23: AUGCCGG (DNA:RNA)
# RNA: B2 RNA with G26U, A28C, U31G
# DNA 1: CAATCTGAATTCCGGTCTCCC
# DNA 2: TGGTGGCTACGACGGGATT
# B24: AGCGCGG (DNA:RNA)
# RNA: B2 RNA with G27C, A28G, U31G
# DNA 1: CAATCTGAATTCCGGTCTCCC
# DNA 2: TGGTGGCTACGACGGGATT
# B25: AGAACUA (DNA:RNA)
# RNA: B2 RNA with G27A, G30U, U31A
# DNA 1: CAATCTGAATTCCGGTCTCCC
# DNA 2: TGGTGGCTACGACGGGATT
# B26: UGCCCGC (DNA:RNA)
# RNA: B2 RNA with A25U, G27C, A28C, U31C
# DNA 1: CAATCTGAATTCCGGTCTCCC
# DNA 2: TGGTGGCTACGACGGGATT
# B27: UGCCUGA (DNA:RNA)
# RNA: B2 RNA with A25U, G27C, A28C, C29U, U31A
# DNA 1: CAATCTGAATTCCGGTCTCCC
# DNA 2: TGGTGGCTACGACGGGATT
# B28: UGUUUGG (DNA:RNA)
# RNA: B1 RNA with A26G, A27U, A29U, U30G
# DNA 1: CAATCTGAATTCCGGTCTCCC
# DNA 2: TGGTGGCTACGACGGGATT
# B29: UGCCUGC (DNA:RNA)
# RNA: B2 RNA with A25U, G27C, A28C, C29U, U31C
# DNA 1: CAATCTGAATTCCGGTCTCCC
# DNA 2: TGGTGGCTACGACGGGATT
# B30: UGGUUUG (DNA:RNA)
# RNA: B1 RNA with A26G, A27G, A29U
# DNA 1: CAATCTGAATTCCGGTCTCCC
# DNA 2: TGGTGGCTACGACGGGATT
# B31: CGAUCGA (DNA:RNA)
# RNA: B2 RNA with A25C, G27A, A28U, U31A
# DNA 1: CAATCTGAATTCCGGTCTCCC
# DNA 2: TGGTGGCTACGACGGGATT
# B32: UGCCUCG (DNA:RNA)
# RNA: B1 RNA with A26G, A27C, U28C, A29U, U30C
# DNA 1: CAATCTGAATTCCGGTCTCCC
# DNA 2: TGGTGGCTACGACGGGATT
# B33: UGAUCGA (DNA:RNA)
# RNA: B2 RNA with A25U, G27A, A28U, U31A
# DNA 1: CAATCTGAATTCCGGTCTCCC
# DNA 2: TGGTGGCTACGACGGGATT
# B34: UGGUUGU (DNA:RNA)
# RNA: B2 RNA with A25U, A28U, C29U
# DNA 1: CAATCTGAATTCCGGTCTCCC
# DNA 2: TGGTGGCTACGACGGGATT
# B35: UGAUUGA (DNA:RNA)
# RNA: B1 RNA with A26G, A29U, U30G, G31A
# DNA 1: CAATCTGAATTCCGGTCTCCC
# DNA 2: TGGTGGCTACGACGGGATT
# B36: UGAUCCG (DNA:RNA)
# RNA: B1 RNA with A26G, A29C, U30C
# DNA 1: CAATCTGAATTCCGGTCTCCC
# DNA 2: TGGTGGCTACGACGGGATT
# B37: UGAUUAA (DNA:RNA)
# RNA: B1 RNA with A26G, A29U, U30A, G31A
# DNA 1: CAATCTGAATTCCGGTCTCCC
# DNA 2: TGGTGGCTACGACGGGATT
# Molecular target: T1, RBFOX1 RRM
# Experiment: EMSA; HiTS-Eq, 1 nM pool, 10 min; buffer printed only for the single-RNA assays: 10 mM Tris pH 7.5, 150 mM NaCl, 3.4 mM EDTA, 0.001% NP-40, 30 C
# Details: tags: His6 N-terminal (pET28a); label: 5' 32P
# In short: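 A pool of RNA with 7 randomized nucleotides, 5′-radiolabelled and with DNA-annealed flanks, was equilibrated at 1 nM for 10 min in 50 µL with purified RbFox RRM, wild type or mutant, across increasing protein concentrations. Free RNA was separated by 8% native PAGE, excised, reverse-transcribed, barcoded by PCR and sequenced. Relative association constants were obtained from read-count changes of each RNA species versus the control reaction and normalised to the cognate motif.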
row,Binder,binding signal
1,B1,0.0114 KA relative to UGCAUGU
2,B2,0.0265 KA relative to UGCAUGU
3,B3,0.0199 KA relative to UGCAUGU
4,B4,0.000272 KA relative to UGCAUGU
5,B5,0.00115 KA relative to UGCAUGU
6,B6,0.00174 KA relative to UGCAUGU
7,B7,0.0192 KA relative to UGCAUGU
8,B8,0.00935 KA relative to UGCAUGU
9,B9,0.0471 KA relative to UGCAUGU
10,B10,0.00799 KA relative to UGCAUGU
11,B11,0.0339 KA relative to UGCAUGU
12,B12,0.0227 KA relative to UGCAUGU
13,B13,0.0192 KA relative to UGCAUGU
14,B14,0.0285 KA relative to UGCAUGU
15,B15,0.046 KA relative to UGCAUGU
16,B16,0.0122 KA relative to UGCAUGU
17,B17,0.0254 KA relative to UGCAUGU
18,B18,0.0152 KA relative to UGCAUGU
19,B19,0.0132 KA relative to UGCAUGU

row,Binder,binding signal
1,B20,0.00991 KA relative to UGCAUGU
2,B21,0.0255 KA relative to UGCAUGU
3,B22,0.0171 KA relative to UGCAUGU
4,B23,0.0153 KA relative to UGCAUGU
5,B24,0.0172 KA relative to UGCAUGU
6,B25,0.00165 KA relative to UGCAUGU
7,B26,0.0206 KA relative to UGCAUGU
8,B27,0.0398 KA relative to UGCAUGU
9,B28,0.0271 KA relative to UGCAUGU
10,B29,0.0698 KA relative to UGCAUGU
11,B30,0.0372 KA relative to UGCAUGU
12,B31,0.0185 KA relative to UGCAUGU
13,B32,0.0235 KA relative to UGCAUGU
14,B33,0.0347 KA relative to UGCAUGU
15,B34,0.0314 KA relative to UGCAUGU
16,B35,0.028 KA relative to UGCAUGU
17,B36,0.0149 KA relative to UGCAUGU
18,B37,0.00933 KA relative to UGCAUGU
